According to PubChem BioAssay AID1159580 (chemical genetic matrix, 2015):
Several values for one entry are separate records, joined by “and”; a condition that tells them apart may be missing. Equal entries are not always repeated. Among all 5,500 compounds or so, about 2,000 (36%) were called active. Inconclusive results (about 18%) are left out. No stated cut-off is given here; in the data, active means normalized growth mostly below about 0.91 (no sharp cut-off); inconclusive means no clear call, values can overlap the other calls; inactive means mostly above about 0.92. The list shows a part of the results.

Assay: chemical genetic growth profiling, strain panel (AID 1159580);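 further: tested at 20 µM; growth read once vehicle control cultures reached saturation at 30 °C; 1 = growth at the plate median or of vehicle wells; lower values mean less growth of the strain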
Conditions: S. cerevisiae deletion strains, growth OD

Measured: normalized growth

COc1ccc([C@H]2Oc3cc(OC)cc(OC)c3C[C@H]2O)cc1
inactive: locus YAL013W, strain DEP1, hits give low values 1.01 | locus YAL021C, strain ccr4, hits give low values 1 | locus YAL026C, strain drs2, hits give low values 0.995 | locus YAL030W, strain snc1, hits give low values 0.993 | locus YBL061C, strain skt5, hits give low values 0.997 | locus YBR009C, strain hhf1, hits give low values 1.01 | locus YBR021W, strain FUR4, hits give low values 1.06 | locus YBR023C, strain chs3, hits give low values 1 | locus YBR171W, strain sec66, hits give low values 0.98 | locus YBR229C, strain ROT2, hits give low values 1 | locus YBR231C, strain swc5, hits give low values 1.01 | locus YBR279W, strain paf1, hits give low values 0.994 | locus YCL011C, strain gbp2, hits give low values 0.997 | locus YCL016C, strain dcc1, hits give low values 1 | locus YCL029C, strain bik1, hits give low values 1.01 | locus YCL061C, strain MRC1, hits give low values 0.987 | locus YCL069W, strain vba3, hits give low values 0.996 | locus YCR088W, strain abp1, hits give low values 0.999 | locus YDL005C, strain med2, hits give low values 0.996 | locus YDL035C, strain GPR1, hits give low values 1.05 | locus YDL040C, strain nat1, hits give low values 1 | locus YDL074C, strain BRE1, hits give low values 1.12 | locus YDL101C, strain DUN1, hits give low values 1.01 | locus YDL185W, strain tfp1, hits give low values 1.01 | locus YDL192W, strain arf1, hits give low values 1 | locus YDR001C, strain nth1, hits give low values 0.998 | locus YDR069C, strain doa4, hits give low values 1.01 | locus YDR101C, strain arx1, hits give low values 0.983 | locus YDR137W, strain rgp1, hits give low values 0.867 | locus YDR159W, strain sac3, hits give low values 0.998 | locus YDR162C, strain NBP2, hits give low values 1.03 | locus YDR195W, strain ref2 1.05 | locus YDR297W, strain sur2, hits give low values 1 | locus YDR318W, strain mcm21, hits give low values 1 | locus YDR334W, strain swr1, hits give low values 1.01 | locus YDR335W, strain msn5, hits give low values 1 | locus YDR388W, hits give low values 1.01 | locus YDR392W, strain spt3, hits give low values 0.948 | locus YDR502C, strain sam2, hits give low values 1.01 | locus YEL003W, strain gim4, hits give low values 0.996 | locus YEL037C, strain rad23, hits give low values 0.989 | locus YEL061C, strain CIN8 (second series), hits give low values 1 | locus YEL061C, strain CIN8, hits give low values 1.02 | locus YER015W, strain faa2, hits give low values 1 | locus YER016W, strain bim1, hits give low values 0.994 | locus YER110C, hits give low values 0.987 | locus YER111C, strain swi4, hits give low values 0.998 | locus YER155C, strain BEM2 (second series), hits give low values 1.01 | locus YER155C, strain BEM2, hits give low values 1 | locus YER167W, strain BCK2, hits give low values 1 | locus YFR010W, strain ubp6, hits give low values 1.01 | locus YGL078C, strain dbp3, hits give low values 1.02 | locus YGL086W, strain mad1, hits give low values 0.999 | locus YGL167C, strain pmr1, hits give low values 0.989 | locus YGL173C, strain kem1, hits give low values 1 | locus YGL227W, strain vid30, hits give low values 1 | locus YGL240W, strain doc1, hits give low values 1.01 | locus YGL248W, strain PDE1, hits give low values 1.05 | locus YGL253W, strain hxk2, hits give low values 0.996 | locus YGR135W, strain pre9, hits give low values 1.07 | locus YGR252W, strain gcn5, hits give low values 1.08 | locus YHR013C, strain ard1, hits give low values 1.05 | locus YHR027C, strain rpn1, hits give low values 0.992 | locus YHR030C, strain SLT2, hits give low values 0.985 | locus YHR079C, strain IRE1 (second series), hits give low values 1.02 | locus YHR079C, strain IRE1, hits give low values 0.994 | locus YHR094C, strain hxt1, hits give low values 1.01 | locus YHR129C, strain ARP1, hits give low values 1.02 | locus YHR142W, strain chs7, hits give low values 0.981 | locus YHR200W, strain rpn10, hits give low values 1.03 | locus YIL066C, strain RNR3, hits give low values 1.02 | locus YIL073C, strain SPO22, hits give low values 1.07 | locus YIL125W, strain kgd1, hits give low values 1 | locus YIR030C, strain dcg1, hits give low values 0.99 | locus YJL092W, strain hpr5, hits give low values 0.997 | locus YJL095W, strain BCK1 (second series), hits give low values 1 | locus YJL095W, strain BCK1, hits give low values 1.04 and 1 | locus YJL115W, strain asf1, hits give low values 1.01 | locus YJL129C, strain trk1, hits give low values 1.04 | locus YJL134W, strain LCB3, hits give low values 1 | locus YJL154C, strain vps35, hits give low values 0.989 | locus YJL164C, strain tpk1, hits give low values 1.01 | locus YJL166W, strain qcr8, hits give low values 0.994 | locus YJL168C, strain set2, hits give low values 1 | locus YJL187C, strain SWE1 (second series), hits give low values 1.03 | locus YJL187C, strain SWE1, hits give low values 1 | locus YJR043C, strain POL32, hits give low values 1.08 | locus YJR066W, strain TOR1, hits give low values 0.938 | locus YKL009W, strain mrt4, hits give low values 1.03 | locus YKL068W, hits give low values 1 | locus YKL085W, strain MDH1 (second series), hits give low values 0.99 | locus YKL085W, strain MDH1, hits give low values 0.99 | locus YKL160W, strain elf1, hits give low values 0.994 | locus YKL190W, strain CNB1, hits give low values 1.02 | locus YKR001C, strain vps1, hits give low values 0.99 | locus YKR026C, strain gcn3, hits give low values 0.999 | locus YKR091W, strain srl3, hits give low values 1 | locus YLL001W, strain dnm1, hits give low values 0.988 | locus YLL026W, hits give low values 1 | locus YLL041C, strain sdh2, hits give low values 0.985 | locus YLR027C, strain aat2, hits give low values 0.997 | locus YLR039C, strain RIC1, hits give low values 1.1 | locus YLR058C, strain SHM2, hits give low values 1.01 | locus YLR102C, strain apc9, hits give low values 0.997 | locus YLR113W, strain HOG1, hits give low values 0.983 | locus YLR221C, strain rsa3, hits give low values 1 | locus YLR258W, strain gsy2, hits give low values 0.995 | locus YLR262C, strain YPT6 (second series), hits give low values 0.914 | locus YLR268W, strain sec22, hits give low values 1.01 | locus YLR320W, strain mms22, hits give low values 0.999 | locus YLR342W, strain FKS1 (second series), hits give low values 0.997 | locus YLR342W, strain FKS1, hits give low values 0.994 | locus YLR357W, strain rsc2, hits give low values 1.07 | locus YLR370C, strain arc18, hits give low values 0.99 | locus YLR371W, strain rom2, hits give low values 1.04 | locus YLR384C, strain iki3, hits give low values 0.994 | locus YLR418C, strain cdc73, hits give low values 1.06 | locus YML016C, strain PPZ1, hits give low values 0.998 | locus YML032C, strain rad52, hits give low values 1.01 | locus YML120C, strain ndi1, hits give low values 1.01 | locus YML124C, strain tub3, hits give low values 1 | locus YMR058W, strain fet3, hits give low values 0.997 | locus YMR078C, strain ctf18, hits give low values 1.01 | locus YMR125W, strain sto1, hits give low values 1.01 | locus YMR129W, hits give low values 1 | locus YMR205C, strain PFK2, hits give low values 1.02 | locus YMR223W, strain ubp8, hits give low values 1 | locus YMR231W, strain pep5, hits give low values 0.989 | locus YMR307W, strain GAS1, hits give low values 1.31 | locus YNL067W, strain RPL9B, hits give low values 1.02 | locus YNL071W, strain lat1, hits give low values 0.994 | locus YNL183C, strain NPR1, hits give low values 0.932 | locus YNL209W, strain ssb2, hits give low values 0.994 | locus YNL233W, strain BNI4, hits give low values 1.06 | locus YNL248C, strain rpa49, hits give low values 1.01 | locus YNL250W, strain rad50, hits give low values 1.05 | locus YNL271C, strain bni1, hits give low values 0.995 | locus YNL298W, strain CLA4, hits give low values 0.975 | locus YNL307C, strain MCK1, hits give low values 1.02 | locus YNL322C, strain KRE1 (second series), hits give low values 1 | locus YNL322C, strain KRE1, hits give low values 1.01 | locus YNR049C, strain mso1, hits give low values 1 | locus YNR052C, strain pop2, hits give low values 1.02 | locus YOL012C, strain htz1 1.39 | locus YOL147C, strain pex11, hits give low values 0.994 | locus YOR001W, strain rrp6, hits give low values 0.992 | locus YOR061W, strain CKA2, hits give low values 1 | locus YOR069W, strain VPS5, hits give low values 0.996 | locus YOR070C, strain gyp1, hits give low values 0.99 | locus YOR080W, strain dia2, hits give low values 1.01 | locus YOR083W, strain WHI5, hits give low values 0.993 | locus YOR106W, strain vam3, hits give low values 0.999 | locus YOR136W, strain idh2, hits give low values 1 | locus YOR144C, strain elg1, hits give low values 1 | locus YOR184W, strain ser1, hits give low values 0.94 | locus YOR231W, strain MKK1, hits give low values 1 | locus YOR265W, strain rbl2, hits give low values 0.999 | locus YOR270C, strain vph1, hits give low values 0.976 | locus YOR290C, strain snf2, hits give low values 1.01 | locus YOR316C, strain cot1, hits give low values 1.02 | locus YPL051W, strain arl3, hits give low values 0.984 | locus YPL055C, strain LGE1, hits give low values 1.09 | locus YPL078C, strain atp4, hits give low values 0.995 | locus YPL106C, strain sse1, hits give low values 1.07 | locus YPL240C, strain hsp82, hits give low values 0.986 | locus YPL256C, strain CLN2, hits give low values 0.972 | locus YPR119W, strain clb2, hits give low values 0.99 | locus YPR141C, strain kar3, hits give low values 0.998 | locus YPR163C, strain tif3, hits give low values 1.01 | locus YPR167C, strain met16, hits give low values 1.01 | strain wtn01, hits give low values 0.992
